These results are taken from PubChem BioAssay (NCATS).

Inconclusive results are not listed. The source made the active and inactive calls. Calls follow the shape of the dose curve; as a rule, active = well fitted inhibition curve with a large enough effect; inconclusive = small, poorly fitted or top-dose-only effect; inactive = no such curve, though single readings can be large or run the other way.
% is scaled to controls: 0 for no effect and ±100 for the full control effect; potency is read from the fitted curve at half-maximal effect.

This assay deals with Zika virus NS2B-NS3 protease (unlinked complex). The experiment in a line: Primary screen GU Rhodamine qHTS for Zika virus inhibitors: Unlinked NS2B-NS3 protease assay (AID 1347159). Also: nearly all actives have a fitted effect of over 60% in size. As to conditions: Recombinant ZIKV NS2B-NS3 protease, Rhodamine110 substrate fluorescence; series mostly up to 107 µM; activity change, negative = inhibition: at the top concentration. The essentials:
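In dose–response format, inhibition of unlinked protease (25 nM) was measured with 1.5 microM bis-peptide Rhodamine110 substrate. Aprotinin served as the intraplate control.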
For orientation: In qHTS, concentration-response curves come from the screen itself.
Regarding `CCCCc1c(-c2ccc(OC)cc2)[nH]c2nccnc12`, the “activity change, negative = inhibition” value is 11.7% (inactive).

Take `C=CC(=O)N1CCN(C(=O)CNc2cc(-c3ccccc3Cl)c(Cl)cc2OC)CC1`: the “activity change, negative = inhibition” value is -2.19% (inactive). Same read-out and setting: then `Cc1c(C(=O)NCc2cccnc2)nn(-c2ccc(Cl)cc2Cl)c1-c1ccc(Cl)cc1`, with -26.7% (inactive). Same read-out and setting: the result for `O=C(c1c(F)ccc(NS(=O)(=O)N2CC[C@@H](F)C2)c1F)c1c[nH]c2ncc(-c3cnc(C4CC4)nc3)cc12` reads 0% (inactive); that for `CC(C)(C)OC(=O)c1ncn2c1C(C)(C)Nc1ccccc1-2`, 5.07% (inactive). Same read-out and setting: the result for `CCOc1ccc(CCNC(=O)c2cc3sc(Cl)cc3n2C)cc1OCC` reads -3.64% (inactive); that for `COc1ccccc1N1CCN(CC(C(=O)NC(C)(C)C)c2ccccc2)CC1` (centres undefined), 55.5% (inactive); that for `CN(C)CCN(Cc1ccc(-c2ccc(CNCCc3ccccc3)cc2)cc1)C(=O)CCC1CCCC1`, 144% (inactive).

For the compound `COC(=O)c1sccc1S(=O)(=O)Nc1ccc(Nc2ccccc2)cc1OC`, the “activity change, negative = inhibition” value was 7.23% (inactive). On the same count and under the same terms, then `CC(C)(N)c1ncc(-c2ccc(OC(F)(F)F)cc2)[nH]1`, with 81.9% (inactive).

As to `Cc1nc(C(=O)N2CCC[C@H]2Cc2nnc(-c3ccccc3)o2)c(-c2ccccc2F)s1`, the “activity change, negative = inhibition” value was -9.72% (inactive).

As for `OC(CC1c2ccccc2-c2cncn21)C1CCCCC1` (centres undefined), the “activity change, negative = inhibition” value was 13.4% (inactive). For `C=CC(=O)N1CC(N2CCN(C(=O)CNc3cc(C4CC4)c(Cl)cc3O)CC2)C1`, the “activity change, negative = inhibition” value was -1.57% (inactive). With `COc1cc2c(cc1NS(=O)(=O)c1ccc(Br)cc1C)n(C)c(=O)n2C`, the “activity change, negative = inhibition” value is -12.2% (inactive). Still for that read-out and setting: then `CCn1c(-c2nonc2N)nc2c(C#CC(C)(C)O)ncc(OCC3CCCNC3)c21` (centres undefined), with 11.1% (inactive); and `CCc1cc(C(N)=O)ccc1-n1nc(C(C)C)c2c(-n3cnc(-c4cnn(C)c4)c3)ccnc21`, with 0% (inactive); and `N#Cc1ccc2ncnc(NCCc3ccccc3)c2c1`, with 4.49% (inactive).

Consider `O=S(=O)(NCc1cccc2ccccc12)c1cc(Cl)c(Oc2cccc(N3CCNCC3)c2)s1`, for which the “activity change, negative = inhibition” value is 205% (inactive). The same measure, in the same setting: then `O=S(=O)(N[C@H]1CCCC[C@@H]1N1CCOCC1)c1ccc(Cl)cc1`, with 0% (inactive); and `Cc1[nH]c(/C=C2\C(=O)Nc3ccc(F)cc32)c(C)c1C(=O)NCCN1CCCC1`, with 71.8% (inactive); and `COc1cc(F)c(F)c(Nc2ccc(I)cc2F)c1NS(=O)(=O)C1(CC(O)CO)CC1` (centres undefined), with -3.19% (inactive). For `Cc1cc(-c2ncc(-c3cccnc3)cc2/C=C/c2ccccc2)cnc1-c1cccnc1`, the “activity change, negative = inhibition” value was 0% (inactive).

As for `CC1(C)SCCN(S(=O)(=O)c2ccc(Oc3ccncc3)cc2)[C@H]1C(=O)NO`, the “activity change, negative = inhibition” value was 9.22% (inactive). For the compound `CC[C@H](C)/C=C(C)/C=C/C1=CC2=C(Cl)C(=O)[C@](C)(O)[C@H](OC(C)=O)[C@H]2CO1`, the Potency is 10 µM (active). With `CCC(C)C1NC(=O)C(Cc2ccccc2)NC(=O)C(CCCCCC(=O)C(O)CO)NC(=O)C2CCCCN2C1=O` (centres undefined), the “activity change, negative = inhibition” value was 0.324% [at 32.5 µM] (inactive). The same measure, in the same setting: the result for `Cc1cc2occ(CN(C)CCN(C)Cc3cn(-c4cccc(C(F)(F)F)c4)c4ccccc34)c(=O)c2cc1C` reads 157% (inactive); that for `N#CSc1cc(SC#N)c(N)nc1N`, 0% [at 32.5 µM] (inactive); that for `COc1cc(N2CCC(N)CC2)ccc1Nc1ncc(Cl)c(-c2c[nH]c3ccccc23)n1`, 131% (inactive). Still for that read-out and setting: the result for `COc1ccc(C#Cc2ccc(C(=O)N3CCC[C@@H](O)C3)c(F)c2)cc1` reads -1.21% (inactive). Still for that read-out and setting: the result for `CC1=CC2/C=C(\C)CCC(O)C/C=C/C(=O)OC23C(=O)NC(CC(C)C)C3C1C` (centres undefined) reads 18.5% [at 57.1 µM] (inactive). On to `CNC1CN(c2ccc3c(=O)c(C(=O)O)cn(-c4nccs4)c3n2)CC1OC` (centres undefined), for which the activity change, negative = inhibition is 18.7% [at 19.1 µM] (inactive). On the same count and under the same terms, then `COc1cc(O)cc(OC2OC(CO)C(O)C(O)C2O)c1` (centres undefined), with -9.29% (inactive); and `COC1CC(=O)C23C(=O)NC(CC(C)C)C2C(C)C(C)=CC3/C=C(\C)CCCC1O` (centres undefined), with -10.8% [at 57.1 µM] (inactive); and `C=C1C(=O)O[C@@H]2[C@H]1CC(=O)[C@H](C)[C@@](O)(C(=O)/C=C/C)[C@H]2OC(=O)C(C)CC` (some centres undefined), with 5.67% (inactive). On to `O=C1Nc2ccccc2-c2nc3ccccc3c(=O)n2-c2c(O)cccc21`, for which the “activity change, negative = inhibition” value was -15.1% (inactive). For `Fc1ccc2c(CCNCc3cccc(OCC(F)(F)C(F)F)c3)c[nH]c2c1`, the “activity change, negative = inhibition” value was 142% (inactive). Still for that read-out and setting: the result for `COc1ccc(C#Cc2ccc(C(=O)N3CCC[C@@H](CO)C3)cc2)cc1` reads 1.93% (inactive).

Take `CNCCN1CCC(c2cc(CN(C)C(=O)c3cccc(Oc4ccccc4)c3)ccn2)CC1`: the “activity change, negative = inhibition” value is -13.8% [at 57.1 µM] (inactive). Same read-out and setting: then `CC(C)C[C@@H](C(=O)N[C@@H](Cc1ccc(OCc2ccccc2)cc1)C(=O)NC(C)(C)C)N(C)Cc1ccc(C(C)(C)C)cc1`, with 24.6% (inactive).
